A selection: hits, their analogues and other compounds. The true share with any hit is near 19%.
TDP1 cell CPT – growth inhibition of DT40 Tdp1-/-;hTDP1 cells with camptothecin (screen for TDP1 inhibitors); chicken DT40 Tdp1-/-;hTDP1 cells + 20 nM CPT, ATP luminescence, 48 h; Potency, µM (doses to about 46.2 µM), inactives show at the highest dose activity change, negative = growth inhibition, most hits filed as inhibitors; hit rate 12% among 420,000; AID 686979; note: nearly all actives have a fitted effect of over 55% in size
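Chicken DT40 Tdp1-/- cells complemented with human TDP1, 400 cells/well, exposed to compounds plus 20 nM camptothecin for at least 48 h at 37 C; viability read as ATP content by CellTiter-Glo luminescence.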
KB-V1 cytotox – kills drug-selected multidrug resistant KB-V1 cells; KB-V1 MDR cells viability, CellTiter-Glo, 72 h; Potency, µM (series often up to 46.1 µM), hits mostly cytotoxic; hit rate 3.4% among 400,000; AID 1347076; note: nearly all actives have a fitted effect of over 60% in size
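qHTS viability screen in drug-selected KB-V1 MDR cells: 72 h compound treatment at 37 degrees C, ATP luminescence end point.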
HT1080 IDH1KD tx – toxicity to HT-1080 IDH1 knockdown cells (counter line); Potency, µM (top dose mostly 46.1 µM), without a hit: at the top dose activity, negative = toxicity, most hits filed as cytotoxic; HT-1080 IDH1 knockdown viability, ATP luminescence, 48 h; AID 686971; hit rate 2% among 360,000;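 note: 0% = DMSO wells and -100% = cell-free medium wells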
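After a 2 h attachment period, IDH1KD HT-1080 cells took pin-transferred compound for 48 h at 37 °C; ATP-based luminescence after 10 min room-temperature reagent incubation reported viability.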
HT1080NT lethal – kills 2HG-producing HT-1080-NT fibrosarcoma cells; HT-1080-NT fibrosarcoma viability, CellTiter-Glo ATP luminescence, 48 h; Potency, µM (top dose mostly 46.1 µM), for the others: top-dose activity, negative = less viability, actives largely listed as cytotoxic; hit rate 1.6% among 360,000;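 note: NT is the 2HG producing partner of a matched IDH1 knockdown line; 0% = DMSO-treated cells and -100% = media-only wells without cells; nearly all actives have a fitted effect of over 55% in size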
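Luminescent CellTiter-Glo readout after 48 hours of compound exposure at 37 degrees C defined viability of HT-1080-NT cells. Activity was normalized to DMSO wells and cell-free media wells; concentration-response curves were fitted and assigned curve classes.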
KB-3-1 cytotox – KB-3-1 parental cell cytotoxicity. AID 1347075. hit rate 1.4% among 400,000. KB-3-1 viability, CellTiter-Glo ATP luminescence, 72 h. Potency, µM (titrated, usually from 46.1 µM), usual class: cytotoxic; note: nearly all actives have a fitted effect of over 60% in size
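Screening of KB-3-1 cells (DMEM, 10% FBS, phenol-red free) ran from lowest to highest compound concentration; after 72 h at 37 °C viability was read luminescently and curves fitted.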
DT40 TDP1 no CPT – qHTS for Inhibitors of human tyrosyl-DNA phosphodiesterase 1 (TDP1): qHTS in cells in absence of CPT; DT40 Tdp1-/- hTDP1 cells, no CPT, ATP luminescence, 48 h; Potency, µM (titrated, usually from 46.2 µM), inactives show top-dose activity change, negative = growth inhibition, actives largely listed as inhibitors; hit rate 15% among 420,000; AID 686978, 2013; note: nearly all actives have a fitted effect of over 55% in size
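Cells were dispensed at 400 per well, compounds added by pin tool, plates incubated ≥48 hr at 37 °C, then CellTiter-Glo added for 30 min at room temperature before luminescence reading. Line: DT40 Tdp1-/- complemented with hTDP1; camptothecin omitted.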
Starred values were filed as active, the others as inactive; i = inactive; ? = inconclusive; / = no result shown; ! = a repeat was not active; [ ] = dose if it differs, or a comment. Calls come from the whole dose curve; as a rule, active = well fitted curve in the direction sought with a large enough effect; inconclusive = small, poorly fitted or top-dose-only effect, or another doubt; inactive = no such curve, though single readings can be large; an effect the other way counts as inactive or inconclusive. Unless noted, % is set by controls: 0 for no effect and ±100 for the full control effect; potency is the fitted concentration of half-maximal effect.

SMILES	TDP1 cell CPT	KB-V1 cytotox	HT1080 IDH1KD tx	HT1080NT lethal	KB-3-1 cytotox	DT40 TDP1 no CPT
Cc1ccc(NC(=S)NC(=O)c2ccccc2)cc1NC(=S)NC(=O)c1ccccc1	-27%	i	9%	4%	i	?
Cc1cc(C(=O)N2CCCC(C(=O)c3cc(F)ccc3F)C2)c(C)o1 (configuration not stated)	?	i	0%	-4%	i	18µM*
CC(C)[C@H](NC(=O)c1ccccc1)C(=O)OCC(=O)c1ccc2c(c1)NC(=O)CO2	4.6µM*	i	-16%	11%	?	5.8µM*
CC(C)=CCC/C(C)=C/CNC(=O)C[C@H]1C[C@H](C(=O)N2CCCCC2)[C@@]2(C)c3[nH]c4cc(-c5ccco5)ccc4c3CCN2C1=O	?	?	?	?	?	21µM*
O=c1[nH]ncc(N/N=C\c2ccncc2)c1Cl	-3%	21µM*	2%	6%	i	3%
O=C1Nc2ccccc2/C1=C/c1ccccc1Cl	6%	i	?	?	i	?
COCCCNC(=O)C[C@@H]1C[C@@]2(C(=O)OC)CCCCC=C2N(CCc2ccc(OC)c(OC)c2)C1=O	-15%	i	16%	-2%	i	?
Cc1cccc(Cc2c(C)nc3c(C(=O)N4CCN(Cc5ccc6c(c5)OCO6)CC4)cnn3c2C)c1	?	i	-23%	?	i	?
N#Cc1sc2nc(N3CCCCC3)c3c(c2c1N)CCCC3	-23%	7.3µM*	?	?	?	?
CCC(CC)C(=O)c1c[nH]c(C(=O)NCc2ccccc2OC)c1	21µM*	i	-8%	-5%	i	?
Cc1c(Cl)cccc1Nc1nn2c(=O)c3ccc(C(=O)NCCC4=CCCCC4)cc3nc2s1	?	i	/	/	?	4.6µM*
CC(=O)NCCNC(=O)Cn1nnc(-c2ccccc2)c1COc1ccc2ccccc2c1	?	i	10%	6%	i	?
CC(C)CCNC(=O)c1csc2c1CCCCC2	2%	i	0%	7%	i	?
O=C1NC[C@@H](CCCCN2C[C@H](Cc3ccccc3)N(CC3CCCCC3)C(=O)C2=O)N(CCc2ccccc2)C1=O	-1%	i	7%	7%	i	-3%
COC(=O)c1ccc(N2CCN(C)CC2)c(NC(=O)c2sc3ccccc3c2Cl)c1	23µM*	i	-3%	-16%	i	16µM*
Cc1nc(SCC(=O)Nc2c(C)n(C)n(-c3ccccc3)c2=O)[nH]c(=O)c1C	14%	i	-15%	2%	i	-1%
CCOC(=O)c1cccc(NC(=O)Nc2ccc3c(c2)C(=O)OC3)c1	24%	i	25%	17%	i	?
CN(CC(O)COc1ccc(OCC(O)CN(C)C2CCCCC2)cc1)C1CCCCC1 (configuration not stated)	?	i	?	-23%	i	?
Cc1cccc(C(=O)Nc2sc3c(c2C(=O)O)CCCC3)c1	16µM*	7.3µM*!	-24%	?	6.5µM*!	?
O=C(NC(c1ccc(Cl)cc1)c1ccccn1)C1CCN(CCOc2ccc(Cl)cc2Cl)CC1 (configuration not stated)	?	?	?	?	?	18µM*
COC(=O)C1=C[C@@H](C(=O)OC)[C@@H]2C3=C(C(=O)[C@@]2(C)NC(=O)c2ccccc2)[C@H](c2ccccc2)[C@@H]2C(=O)NC(=O)[C@@H]2[C@@H]3C1	-4%	i	24%	14%	i	-8%
COc1cccc(NC(=O)Cn2c(=O)n(CCCC(=O)NCc3ccc4c(c3)OCO4)c(=O)c3ccccc32)c1	-12%	?	/	/	i	-3%
CCc1ccc(OCCCSc2nc(-c3ccc(C(C)(C)C)cc3)nc3cc(=O)[nH]n23)cc1	?	/	/	/	/	23µM*
COc1ccccc1N1CCN(c2ccc(=O)n(CC(=O)Nc3cc(F)ccc3C)n2)CC1	15µM*	i	/	/	i	23µM*
Cc1ccc2c(CC(=O)N3CCN(S(=O)(=O)c4ccc5c(c4)OCCO5)CC3)coc2c1	-14%	?	-11%	1%	i	?
SMILES	TDP1 cell CPT	KB-V1 cytotox	HT1080 IDH1KD tx	HT1080NT lethal	KB-3-1 cytotox	DT40 TDP1 no CPT
O=S1(=O)N=C(N(CCO)/N=C/c2ccc(Br)cc2)c2ccccc21	5%	i	18%	9%	i	6%
O=C(NC1CC(=O)N(c2ccc(F)cc2)C1)c1ccc2c(c1)OCO2 (configuration not stated)	-7%	/	/	/	/	-18%
CN(C)c1ccc(N=Nc2ccnc3ccccc23)cc1	?	i	/	/	?	22µM*
COc1ccc(OC)c(NC(=O)CSc2n[nH]c(-c3ccccc3Cl)n2)c1	10µM*	?	/	/	i	?
NC(=O)COc1ccc(/C=C2\C(=O)ON=C2c2ccccc2)cc1	16µM*	?	-23%	0%	i	15µM*
CCN(CC)C(=O)C1CCCN(Cc2ccccc2)C1 (configuration not stated)	?	i	-2%[9.24 µM]	6%	i	-2%
O=[N+]([O-])c1nn(-c2ccc(Cl)cc2)n(O)c1=NCc1ccncc1	5.2µM*	i	2%	-10%	i	10µM*
CCOC(=O)c1cc(C)n(Cc2ccccc2)c1C	-23%	i	-12%	-7%	i	-9%
CCOC(=O)/C=C/C(=O)N1CCN(C(=O)/C=C/C(=O)OCC)CC1	?	i	-24%	-9%	i	21µM*
COc1ccc(OC)c(N(CC(=O)NCCSC2CCCCC2)S(=O)(=O)c2ccccc2)c1	?	/	0%	3%	/	?
COc1ccc(C2C(C(=O)N3CCCCC3)CC(=O)N2c2ccc(OC)cc2)cc1 (configuration not stated)	-24%	i	12%	11%	i	6%
CCOC(=O)C(=O)NNc1ccc(Cl)cc1	25%	i	4.1µM*	3.7µM*	i	-11%
COc1ccccc1-n1cc(CN2CCc3onc(-c4ccc(Br)cc4)c3C2=O)nn1	?	?	-22%	-22%	i	?
CC1CN(S(=O)(=O)c2csc(C(=O)Nc3ccccc3)c2)CC(C)O1 (configuration not stated)	?	?	-1%	?	i	?

Compound activity (PubChem)
